Experimental data: PMC4336329 (PLoS ONE, 2015)
The campaign covered roughly 310,000 compounds. About 14,000 (4.5%) showed an effect of 50% or more. The effect is printed as a negative number. Shown is part of a subset that was picked to be rich in strong results.

target: human ether-à-go-go-related gene (hERG) potassium channel (human, UniProt Q12809); assay: primary screen, population patch clamp on CHO cells stably expressing hERG; higher = less effect of the substance
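Further: peak tail current of the secondary pulse compared with the same well before compound.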

Sequence of human ether-à-go-go-related gene (hERG) potassium channel (Q12809 whole entry, looked up): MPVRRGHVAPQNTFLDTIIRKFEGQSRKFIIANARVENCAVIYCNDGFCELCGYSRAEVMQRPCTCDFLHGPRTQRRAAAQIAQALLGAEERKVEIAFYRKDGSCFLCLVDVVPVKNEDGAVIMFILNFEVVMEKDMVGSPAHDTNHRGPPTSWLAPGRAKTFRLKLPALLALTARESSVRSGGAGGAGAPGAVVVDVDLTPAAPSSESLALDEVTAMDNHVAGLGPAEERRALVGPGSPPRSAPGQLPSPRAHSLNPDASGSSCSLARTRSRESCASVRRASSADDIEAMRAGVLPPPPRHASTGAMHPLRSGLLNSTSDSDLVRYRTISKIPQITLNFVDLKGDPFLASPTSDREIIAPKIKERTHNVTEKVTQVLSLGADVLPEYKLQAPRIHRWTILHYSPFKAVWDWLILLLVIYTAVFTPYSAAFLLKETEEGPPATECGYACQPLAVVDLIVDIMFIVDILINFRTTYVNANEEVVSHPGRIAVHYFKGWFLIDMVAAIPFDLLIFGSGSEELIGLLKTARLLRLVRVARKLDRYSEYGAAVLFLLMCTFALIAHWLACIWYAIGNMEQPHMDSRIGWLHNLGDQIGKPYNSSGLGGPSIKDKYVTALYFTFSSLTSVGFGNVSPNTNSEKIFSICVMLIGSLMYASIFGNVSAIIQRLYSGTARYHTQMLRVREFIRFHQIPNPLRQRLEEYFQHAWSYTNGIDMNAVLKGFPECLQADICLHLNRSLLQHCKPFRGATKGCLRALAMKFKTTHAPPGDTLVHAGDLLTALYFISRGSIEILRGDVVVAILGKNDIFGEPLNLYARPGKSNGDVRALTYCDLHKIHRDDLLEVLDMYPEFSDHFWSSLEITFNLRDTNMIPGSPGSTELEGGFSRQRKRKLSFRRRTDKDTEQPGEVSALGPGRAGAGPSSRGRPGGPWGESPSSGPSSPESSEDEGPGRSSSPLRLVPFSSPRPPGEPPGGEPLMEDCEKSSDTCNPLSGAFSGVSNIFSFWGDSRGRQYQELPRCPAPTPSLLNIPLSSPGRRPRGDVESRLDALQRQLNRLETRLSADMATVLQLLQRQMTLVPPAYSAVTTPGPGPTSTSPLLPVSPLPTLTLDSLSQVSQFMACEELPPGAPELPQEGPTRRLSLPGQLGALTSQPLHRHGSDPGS

Row | SMILES | hERG current change (%, negative = inhibition) at 10uM [%]
1 | CCOc1ccc(NC(=O)NCC2CCN(c3ccc(OC)cc3)C2)cc1 (centres unmarked) | -7.35
2 | CCOC(=O)C1(Cc2ccc(Cl)cc2)CCN(CCCn2cccn2)CC1 | -74.8
3 | CCCOc1cccc(NC(=O)OC2CCN(C)CC2)c1.O=C(O)/C=C/C(=O)O | -15.7
4 | O=C(c1ccco1)N1CCN(c2ccc(Cl)c(Cl)c2)CC1 | -29.7
5 | COc1ccc(C(=O)C2CCN(CC(=O)Nc3ccc(OC)cc3OC)CC2)cc1 | -18.1
6 | CC(C)C(=O)Nc1nc(-c2ccc([N+](=O)[O-])cc2)cs1 | 7.04
7 | O=C(NCCN1C(=O)S/C(=C\c2cccs2)C1=O)c1ccc(=O)[nH]c1 | -15.5
8 | Cc1ccc2c(CC(=O)N3CCN(c4ccccc4)CC3)coc2c1 | -22
9 | CCN(CC)S(=O)(=O)c1ccc(NC(=O)c2cc(C(=O)OC)cc([N+](=O)[O-])c2)cc1 | 10.3
10 | O=C(CSc1nnc(-c2ccc(O)cc2)n1Cc1ccccc1)NNC(=O)c1ccc(Br)cc1 | -4.24
11 | CC(=O)Nc1cc2c(cc1C(=O)c1ccc(C)cc1)OCCO2 | 5.77
12 | CCN1CCN(Cc2cccc(Oc3ccc(Cl)cc3)c2)CC1 | -56.9
13 | Cc1ccn2c(=O)c(NC(=O)c3cccc4ccccc34)c(C)nc2c1 | -1.31
14 | O=C(C(=O)N1CCN(Cc2ccc3c(c2)OCO3)CC1)c1c[nH]c2ccccc12 | -11.6
15 | O=C(NCCCn1ccnc1)c1ccc(-c2ccccc2)cc1 | -21.6
16 | CCOC(=O)c1cnc2ccc(OCC)cc2c1NCc1cccnc1.Cl | -77.4
17 | Cc1cccc(Nc2ncnc(N)n2)c1 | 15.6
18 | CCN(CC)CCn1c(=N)n(CC(O)COc2ccccc2)c2ccccc21.Cl (centres unmarked) | -52.1
19 | COc1ccc(C(CNC(=O)COc2ccc(Br)cc2F)N2CCCC2)cc1 (centres unmarked) | -78.6
20 | Cc1ccc(/C=N/NC(=O)CN2CCN(S(=O)(=O)c3ccc(Br)cc3)CC2)s1 | -58.9
21 | COc1ccccc1/C=N/NC(=O)COCC(=O)N/N=C/c1ccccc1OC | 3.56
22 | COc1ccc(C2CC(c3ccc([N+](=O)[O-])cc3)=NN2C(C)=O)cc1 (centres unmarked) | -64.5
23 | CCOc1cccc(CN2CCN(CCc3ccccc3)C(CCO)C2)c1O (centres unmarked) | -69.7

Row | SMILES | hERG current change (%, negative = inhibition) at 10uM [%]
24 | CC1=C(C(=O)OCc2ccccc2)C(c2ccsc2)NC(=O)N1C (centres unmarked) | -37.7
25 | O=C(Nc1ccc(F)cc1F)C1CCN(C(=O)c2ccc(Br)cc2)CC1 | -30.2
26 | O=C1c2ccccc2C(=O)N1CCCCN(C(=O)c1cc2ccccc2oc1=O)c1ccc(F)cc1F | 1.03
27 | CN1CCCN(C(=O)c2ccc(Br)s2)CC1 | -14.5
28 | CSc1nnc2c3cc(F)ccc3n(Cc3ccccc3)c2n1 | 13.6
29 | Cc1ccccc1OCC(=O)NCC1CCCO1 (centres unmarked) | 13.3
30 | CCCCc1nnc(NC(=O)C2CCN(c3ncnc4sc(C)c(C)c34)CC2)s1 | 16.6
31 | CCS(=O)(=O)n1nc(-c2ccc(OC)cc2)nc1N | 11.6
32 | O=C1N(Cc2cccnc2)C[C@@H]2C[C@@H](c3cccc(Oc4ccccc4)c3)N3CCC[C@@]123 | -59.4
33 | CC(=O)Nc1nc(S(=O)(=O)c2ccc(C)cc2)c(Cl)s1 | -8.1
34 | CCn1c(SCC(=O)NCCc2ccccc2)nc2c(c1=O)SC(C)C2 (centres unmarked) | 5.03
35 | COc1ccc(CN2CCN(C(=O)c3cc(C4CC4)nn3-c3ccccc3)CC2)cc1F | -48.6
36 | COc1ccc(CCC(=O)N2CCN(C3CCCCC3)CC2)cc1 | -69.1
37 | COc1ccc(-c2nc(CS(=O)CC(=O)NCCN3CCCCC3C)c(C)o2)cc1OC (centres unmarked) | 16.8
38 | Cc1ccc(/C=C(\NC(=O)c2ccccc2)C(=O)NCCN2CCOCC2)o1 | -3.91
39 | CCc1ccc(C(=O)c2cnc3ccc(OC)cc3c2N2CCN(CC)CC2)cc1 | -67.7
40 | O=C(Nc1ccc(Cl)cc1F)c1cccc2ccccc12 | 12.2
41 | CN1CCN(Cc2cc(Cl)c3cccnc3c2OC(=O)c2cccs2)CC1 | -53.3
42 | Cc1ccc(-c2noc(CN(C(=O)CCCN3C(=O)c4ccccc4C3=O)C(C)C)n2)cc1 | -39.7
43 | O=C(Nc1cc(S(=O)(=O)N2CCOCC2)ccc1N1CCCC1)C1CC1 | -0.0868
44 | CCNC(=O)/C(C#N)=C/c1c(N2CCOCC2)nc2ccccn2c1=O | -4.68
45 | CCCNC(=O)C1(CC2CC(c3ccccc3)=NO2)CCN(C(=O)C2(C)CC2)CC1 (centres unmarked) | -17
46 | O=c1cc(CSc2nnc(-c3cccnc3)n2-c2ccccc2F)nc2sccn12 | -4.15

Row | SMILES | hERG current change (%, negative = inhibition) at 10uM [%]
47 | CCOCCCNC(=O)c1cc(-c2cccnc2)nc2ccc(S(=O)(=O)N3CCC(C)CC3)cc12 | 12.9
48 | COc1ccc(-c2csc3ncnc(N4CCN(c5ccc(OC)cc5)CC4)c23)cc1 | -11.2
49 | O=C(CN1CCN(c2ccccc2)CC1)Nc1cccc(C(F)(F)F)c1 | 2
50 | CCOC(=O)c1cc(-c2ccccc2C)nn1CC1CC(c2ccc(OC)cc2)=NO1 (centres unmarked) | 3.54
51 | Cc1cc(F)ccc1S(=O)(=O)NCC(c1cccnc1)N1CCc2ccccc21 (centres unmarked) | -1.61
52 | COc1cc2c(cc1OC)C1(CCCC1)CNC2C.Cl (centres unmarked) | -3.04
53 | CCOC(=O)c1ccc(NS(=O)(=O)c2cc3c4c(c2)CCN4C(=O)CC3)cc1 | -9.74
54 | O=C1OC(c2ccc(Cl)cc2)=N/C1=C\N1CC2CC(C1)c1cccc(=O)n1C2 (centres unmarked) | -72
55 | Cc1ccc(NS(=O)(=O)c2cc([N+](=O)[O-])ccc2NNC(=S)Nc2cccc(Cl)c2)c(C)c1 | 26
56 | COc1ccc(OC)c2sc(N3CCN(C(=O)c4ccc([N+](=O)[O-])s4)CC3)nc12 | -41.9
57 | Cc1cccc(CSc2ccc3nnc(-c4cccs4)n3n2)c1 | 17.9
58 | Cc1ccc(CCN2CC(C(=O)O)CC2=O)cc1 (centres unmarked) | -0.636
59 | COc1ccc2ccccc2c1CNc1nnnn1C | 17.9
60 | COCCNc1nc(SC)nc2sc3c(c12)CCN(C)C3 | -71.2
61 | O=C(O)c1ccc(/C=N/NC(=O)c2ccc3c(c2)OCCO3)cc1 | 16.1
62 | Cc1ccc2[nH]c(=O)c(CN(Cc3ccco3)C(=O)CN3CCCC(C)C3)cc2c1 (centres unmarked) | -57
63 | O=C(Nn1c(-c2ccc(Br)cc2)nc2ccccc2c1=O)c1ccncc1 | 20.2
64 | O=C(CN1CCN(C(=O)C2CCCO2)CC1)Nc1ccc(Cl)c(Cl)c1 (centres unmarked) | -22.5
65 | CCn1cc([N+](=O)[O-])c(C(=O)N2N=C(c3ccccc3)CC2c2ccc([N+](=O)[O-])cc2)n1 (centres unmarked) | -37.2
66 | CCCN(C(=O)c1cn(-c2ccccc2)nc1-c1ccc(OC)cc1)C1CCS(=O)(=O)C1 (centres unmarked) | -22.8
67 | CCN(CC)S(=O)(=O)c1ccc(N2CCOCC2)c(NC(=O)COc2ccccc2)c1 | -11.1
68 | O=C(N/N=C/c1cc(O)ccc1[N+](=O)[O-])c1ccc2c(c1)OCCO2 | -2.12
69 | Cc1ccccc1OCC(O)Cn1c(=N)n(Cc2ccccc2)c2ccccc21.Cl (centres unmarked) | -73

Row | SMILES | hERG current change (%, negative = inhibition) at 10uM [%]
70 | O=C(CC(C(=O)N1CCc2ccccc21)n1ccnc1)NCc1ccccc1 (centres unmarked) | -26.5
71 | CC(C)CN1CCN(Cc2ccc3ncccc3c2)CC1CCO (centres unmarked) | -13.2
72 | Cc1ccc(NC(=O)C(=O)NCCN2CCN(S(C)(=O)=O)CC2)cc1 | 19.6
73 | CN(Cc1ccccc1)C1=CC(=[N+]2CCCCC2)CC(C)(C)C1.[I-] | -54.3
74 | COc1ccc(N2CCN(C(c3cc(OC)ccc3OC)c3nnnn3CC3CCCO3)CC2)cc1.Cl (centres unmarked) | -9.64
75 | COc1ccc(/C=C/C(=O)Nc2ccc(C)cc2)cc1S(=O)(=O)N1CCOCC1 | -32.6
76 | COc1ccc(Br)cc1S(=O)(=O)N(CC(=O)N1CCN(C)CC1)c1ccccc1 | -22.6
77 | Cc1ccccc1CC1(CO)CCCN(C(=O)c2cc(-c3ccccc3)no2)C1 (centres unmarked) | 2.91
78 | COc1ccc(S(=O)(=O)N(CCN2CCOCC2)Cc2cc(OC)ccc2OC)cc1 | -10.7
79 | COC(=O)c1c(C)[nH]c(C(=O)/C=C/c2ccccc2)c1C | 1.52
80 | O=C(c1ccc(-c2ccc([N+](=O)[O-])cc2)o1)N1CCCCC1 | -58.4
81 | CCOC(=O)c1cnc2ccc(OCC)cc2c1NCc1ccccc1OC | 4.45
82 | COc1cc(C(=O)N(CCc2ccccc2)C2CC3CCC(C2)N3C)cc(OC)c1OC.Cl.O (centres unmarked) | -38.3
83 | O=C(CN(Cc1ccccc1F)C(=O)c1csnn1)NCc1ccc2c(c1)OCO2 | -22
84 | O=S(=O)(NCC(c1ccco1)N1CCN(c2ccc(F)cc2)CC1)c1ccc(F)cc1 (centres unmarked) | -0.721
85 | NC(=O)c1sc2nc(-c3ccccc3)ccc2c1N | 18.7
86 | Cc1sc2nc(CN3CCOCC3)nc(NS(=O)(=O)c3ccccc3)c2c1C | 9.1
87 | O=C(CSc1nc2nccnc2c(=O)n1Cc1cccs1)Nc1ccccc1F | -69.1
88 | CCCN1CCN(CCCNC(=O)C2CCN(c3nnc(-n4cccc4)s3)CC2)CC1 | -14.4
89 | CC1CC(C)CN(CCCSc2ccccc2)C1.O=C(O)C(=O)O (centres unmarked) | -64.3
